A short description of test [1]: BSK_hDFCGF_Proliferation: Cell Proliferation Assessment in the BioMAP Diversity Plus: hDFCGF Assay (AID 2283059).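 Note: curves fitted for both rise and fall of signal versus DMSO baseline.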 Particulars: primary human foreskin fibroblasts. An outline of the steps:
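Primary human foreskin fibroblasts, sub-confluent; […]; 10% TCA fix, 0.1% SRB stain, A560 total protein. Gain/loss fitted bidirectionally vs DMSO control.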

Test [2] is described as follows: BSK_hDFCGF_SRB: Viability Assessment in the BioMAP Diversity Plus: hDFCGF Assay (AID 2283061).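 Note: cells exposed to compound for 24 h before the read.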 Particulars: primary human foreskin fibroblasts. The method, boiled down: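 Human foreskin primary fibroblasts were treated with compound and assessed 24 h after dosing. Total protein was measured by sulforhodamine B staining (0.1% SRB after 10% TCA fixation, 560 nm read) as a cytotoxicity marker, with bidirectional fitting against DMSO baseline.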

Read-out in test [3]: TIMP metallopeptidase inhibitor 1 (TIMP1), TIMP1 (gene 7076)
The test can be described thus: BSK_hDFCGF_TIMP1: BioMAP Diversity Plus: hDFCGF Assay for TIMP metallopeptidase inhibitor 1 (TIMP1) Biomarker Activity (AID 2283062). The conditions noted are these: primary human foreskin fibroblasts; actives raise or lower the signal. The method, boiled down:
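Primary human foreskin fibroblasts in the hDFCGF system were dosed with compound for 24 h, then TIMP-1 was measured by ELISA. Activity was fitted bidirectionally relative to DMSO control; parallel SRB staining assessed cytotoxicity.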

Read-out in test [4]: Vascular cell adhesion molecule 1 (VCAM1), VCAM1 (gene 7412)
The test can be described thus: BSK_hDFCGF_VCAM1: BioMAP Diversity Plus: hDFCGF Assay for Vascular cell adhesion molecule 1 (VCAM1) Biomarker Activity (AID 2283065). The conditions noted are these: primary human foreskin fibroblasts; actives raise or lower the signal. An outline of the steps:
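Primary human foreskin fibroblasts (hDFCGF system) were dosed with chemical and VCAM-1 was measured by ELISA 24 h later. Bidirectional curve fitting used DMSO as negative control and activity baseline.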

Read-out in test [5]: Plasminogen activator inhibitor-1 (PAI1), SERPINE1 (gene 5054)
The experiment in a line: BSK_hDFCGF_PAI1: BioMAP Diversity Plus: hDFCGF Assay for Plasminogen activator inhibitor-1 (PAI1) Biomarker Activity (AID 2283066). Particulars: primary human foreskin fibroblasts; actives raise or lower the signal. An outline of the steps:
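Human foreskin fibroblasts in the hDFCGF system were dosed with compound for 24 h; PAI-1 was quantified by ELISA. Bidirectional curve fitting used DMSO as negative control and baseline.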

Read-out in test [6]: Intercellular Adhesion Molecule 1 (ICAM1), ICAM1 (gene 3383)
The experiment in a line: BSK_KF3CT_ICAM1: BioMAP Diversity Plus: KF3CT Assay for Intercellular Adhesion Molecule 1 (ICAM1) Biomarker Activity (AID 2283067). The conditions noted are these: primary human keratinocytes with fibroblasts; actives raise or lower the signal. An outline of the steps:
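Human keratinocyte plus foreskin fibroblast primary co-culture was exposed to chemical for 24 h. ICAM-1 was then quantified by ELISA, and the data were fit bidirectionally against DMSO as the negative control and baseline.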

Read-out in test [7]: Interferon-gamma inducible Protein 10 (IP10), CXCL10 (gene 3627)
The experiment in a line: BSK_KF3CT_IP10: BioMAP Diversity Plus: KF3CT Assay for Interferon-gamma inducible Protein 10 (IP10) Biomarker Activity (AID 2283068). Particulars: primary human keratinocytes with fibroblasts; actives raise or lower the signal. The method, boiled down: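 In a primary skin co-culture of keratinocytes and fibroblasts, IP-10 is quantified by ELISA at 24 h after dosing. SRB staining of parallel wells monitors overt toxicity. Curves are fitted both directions against DMSO.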

Test [8] can be described thus: BSK_KF3CT_SRB: Viability Assessment in the BioMAP Diversity Plus: KF3CT Assay (AID 2283069).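 Note: fitted for both signal gain and loss against DMSO baseline.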 Particulars: primary human keratinocytes with fibroblasts. The method, boiled down:
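Keratinocytes co-cultured with foreskin fibroblasts (human primary); chemical added, 24 h; fix 10% TCA, stain 0.1% SRB, A560. Bidirectional fit vs DMSO.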

Read-out in test [9]: Interleukin-1 alpha (IL1a), IL1A (gene 3552)
The experiment in a line: BSK_KF3CT_IL1a: BioMAP Diversity Plus: KF3CT Assay for Interleukin-1 alpha (IL1a) Biomarker Activity (AID 2283070). The conditions noted are these: primary human keratinocytes with fibroblasts; actives raise or lower the signal. An outline of the steps: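 Chemicals were dosed onto co-cultured human keratinocytes and foreskin fibroblasts, IL-1a was quantified by ELISA at 24 h, and activity was fitted in both directions relative to DMSO controls.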

Read-out in test [10]: TIMP metallopeptidase inhibitor 2 (TIMP2), TIMP2 (gene 7077)
The test can be described thus: BSK_KF3CT_TIMP2: BioMAP Diversity Plus: KF3CT Assay for TIMP metallopeptidase inhibitor 2 (TIMP2) Biomarker Activity (AID 2283071). Particulars: primary human keratinocytes with fibroblasts; actives raise or lower the signal. An outline of the steps:
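Human primary keratinocyte/foreskin fibroblast co-culture dosed with chemical and sampled at 24 h. TIMP-2 levels quantified by ELISA; bidirectional fitting against DMSO negative control as baseline.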

Read-out in test [11]: C-C motif chemokine 2 (Homo sapiens) (UniProt P13500)
The test can be described thus: BSK_KF3CT_MCP1: BioMAP Diversity Plus: KF3CT Assay for Monocyte Chemoattractant Protein 1 (MCP1/CCL2) Biomarker Activity (AID 2283073). The conditions noted are these: primary human keratinocytes with fibroblasts; actives raise or lower the signal. The method, boiled down: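 Human keratinocyte plus foreskin fibroblast primary co-culture exposed to chemical for 24 h. MCP-1 levels measured by ELISA. Bidirectional curve fitting relative to DMSO negative control as baseline.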

Read-out in test [12]: Matrix Metallopeptidase 9 (MMP9), MMP9 (gene 4318)
The experiment in a line: BSK_KF3CT_MMP9: BioMAP Diversity Plus: KF3CT Assay for Matrix Metallopeptidase 9 (MMP9) Biomarker Activity (AID 2283074).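 For AC50: MMP9 protein level quantified by ELISA in the co-culture.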 Particulars: primary human keratinocytes with fibroblasts; actives raise or lower the signal. An outline of the steps:
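Human keratinocyte/foreskin fibroblast co-culture; compound added; 24 h; MMP-9 by ELISA; bidirectional fit vs DMSO baseline.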

Read-out in test [13]: urokinase plasminogen activator (uPA), PLAU (gene 5328)
The test can be described thus: BSK_KF3CT_uPA: BioMAP Diversity Plus: KF3CT Assay for urokinase plasminogen activator (uPA) Biomarker Activity (AID 2283075). The conditions noted are these: primary human keratinocytes with fibroblasts; actives raise or lower the signal. The method, boiled down:
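ELISA readout of uPA, analyzed for signal gain or loss relative to DMSO, from a human primary keratinocyte–foreskin fibroblast co-culture measured 24 h after chemical treatment.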

Read-out in test [14]: E-selectin (Homo sapiens) (UniProt P16581)
The test can be described thus: BSK_LPS_Eselectin: BioMAP Diversity Plus: LPS Assay for Eselectin Biomarker Activity (AID 2283077). Particulars: primary human HUVEC with PBMC; actives raise or lower the signal. The method, boiled down:
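Human umbilical vein endothelial cells co-cultured with peripheral blood mononuclear cells under LPS stimulation; E-selectin measured by ELISA 24 h after chemical dosing. Activity fitted bidirectionally against DMSO as negative control and baseline.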

Read-out in test [15]: Interleukin-8 (IL8), CXCL8 (gene 3576)
The test can be described thus: BSK_LPS_IL8: BioMAP Diversity Plus: LPS Assay for Interleukin-8 (IL8) Biomarker Activity (AID 2283078). Particulars: primary human HUVEC with PBMC; actives raise or lower the signal. An outline of the steps: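 Human umbilical vein endothelial cells co-cultured with PBMC were stimulated with LPS; IL-8 levels were measured by ELISA 24 h after chemical dosing. Activity was fitted bidirectionally against DMSO as negative control and baseline.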

Test [16] is described as follows: BSK_LPS_SRB: Viability Assessment in the BioMAP Diversity Plus: LPS Assay (AID 2283079).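 Note: total protein by sulforhodamine B absorbance as a cytotoxicity measure; measured one day after compound addition; fitted in both directions against DMSO so loss or gain of signal counts.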 The conditions noted are these: primary human HUVEC with PBMC. The method, boiled down:
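Human umbilical vein endothelial cells co-cultured with PBMC (LPS system) were dosed for 24 h. Total protein was stained with 0.1% sulforhodamine B after 10% TCA fixation, read at 560 nm, and fitted bidirectionally against DMSO baseline.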

Read-out in test [17]: Monocyte Chemoattractant Protein-1 (MCP1), CCL2 (gene 6347)
The experiment in a line: BSK_LPS_MCP1: BioMAP Diversity Plus: LPS Assay for Monocyte Chemoattractant Protein-1 (MCP1) Biomarker Activity (AID 2283081). The conditions noted are these: primary human HUVEC with PBMC; actives raise or lower the signal. An outline of the steps: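 HUVEC plus PBMC co-culture (human primary cells, LPS system) exposed to test chemical for 24 h; MCP-1 measured by ELISA. Bidirectional curve fitting against DMSO baseline; parallel SRB total-protein staining flags overt cytotoxicity.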

Test [18] in a line: BSK_LPS_PGE2: BioMAP Diversity Plus: LPS Assay for Prostaglandin E2 (PGE2) Biomarker Activity (AID 2283082). The conditions noted are these: primary human HUVEC with PBMC; actives raise or lower the signal. An outline of the steps:
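HUVEC plus PBMC co-culture stimulated with LPS; secreted PGE2 quantified by ELISA 24 h after chemical dosing. Activity fitted bidirectionally against DMSO as negative control and baseline; parallel SRB total-protein staining served as cytotoxicity check.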

Read-out in test [19]: Macrophage colony-stimulating factor (MCSF), CSF1 (gene 1435)
The test can be described thus: BSK_LPS_MCSF: BioMAP Diversity Plus: LPS Assay for Macrophage colony-stimulating factor (MCSF) Biomarker Activity (AID 2283083). Particulars: primary human HUVEC with PBMC; actives raise or lower the signal. An outline of the steps:
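Human umbilical vein endothelial cells co-cultured with peripheral blood mononuclear cells were exposed to compound for 24 h. M-CSF levels were measured by ELISA, and bidirectional curve fitting used DMSO as the negative control and baseline.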

Read-out in test [20]: Tissue Factor, F3 (gene 2152)
The test can be described thus: BSK_LPS_TissueFactor: BioMAP Diversity Plus: LPS Assay for Tissue Factor Biomarker Activity (AID 2283084). Particulars: primary human HUVEC with PBMC; actives raise or lower the signal. The method, boiled down:
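Human umbilical vein endothelial cells co-cultured with peripheral blood mononuclear cells were dosed and stimulated with LPS. Cell-surface CD142 was quantified by ELISA at 24 h. Activity was fitted bidirectionally against DMSO baseline.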

Among the data in PubChem BioAssay (EPA / NIEHS) are outcome and AC50 values, retold here.

Active and inactive are the calls of the source. Rule for the calls: active = hit-call score of the fitted dose curve at least 0.9, where 1 is the maximum; inactive = score below 0.9.

Broadly, the AC50 is the midpoint of the concentration-response curve, whichever way the signal moves.

Chain of E-selectin (Homo sapiens) (P16581 whole entry, looked up): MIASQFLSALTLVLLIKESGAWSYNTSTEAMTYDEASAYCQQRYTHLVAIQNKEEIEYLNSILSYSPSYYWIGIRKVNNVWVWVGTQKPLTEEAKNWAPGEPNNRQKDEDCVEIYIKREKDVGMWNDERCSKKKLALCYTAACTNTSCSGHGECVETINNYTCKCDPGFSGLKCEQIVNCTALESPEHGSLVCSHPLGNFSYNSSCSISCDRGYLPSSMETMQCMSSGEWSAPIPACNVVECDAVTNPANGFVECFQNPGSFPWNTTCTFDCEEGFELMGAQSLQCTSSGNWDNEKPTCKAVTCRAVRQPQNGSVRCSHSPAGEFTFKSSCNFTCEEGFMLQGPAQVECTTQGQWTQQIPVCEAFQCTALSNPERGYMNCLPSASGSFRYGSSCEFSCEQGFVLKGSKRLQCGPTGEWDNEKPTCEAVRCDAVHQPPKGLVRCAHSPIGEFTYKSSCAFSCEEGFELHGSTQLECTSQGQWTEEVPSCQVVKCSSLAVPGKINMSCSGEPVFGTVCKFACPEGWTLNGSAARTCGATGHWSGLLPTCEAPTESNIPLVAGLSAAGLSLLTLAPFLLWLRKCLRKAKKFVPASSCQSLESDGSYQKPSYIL

In the case of `O=C(C(=O)c1ccccc1)c1ccccc1`, the result in test [1], in test [2], in test [3], in test [4], in test [5] and in test [6] was inactive. Moreover, the result in test [7], in test [8], in test [9], in test [10], in test [11] and in test [12] was inactive. Also, the outcome in test [13], in [14], in test [16], in [17], in [18] and in test [19] was inactive. Besides, in test [20], the result was inactive. In test [15], the AC50 is 0.0917 µM (active).

For the compound `CCCCCCCCCC/C=C/C1CC(=O)OC1=O` (stereo not given), the result in test [1], in [2], in test [3], in test [4], in test [5] and in test [6] was inactive. The result in [7], in test [8], in test [9], in [10], in [11] and in test [13] was inactive. For the same compound, the outcome in test [14], in test [15], in [16], in test [17], in test [18] and in [19] was inactive. Moreover, the outcome in test [20] was inactive. In addition, the AC50 in test [12] was 27.7 µM (active).

For the compound `Oc1cccc2ccccc12`, the AC50 in [1] is 13.3 µM (active); in test [20], 6.27 µM (active). Besides, the outcome in test [2], in test [3], in test [4], in test [5], in test [6] and in test [7] was inactive. In addition, the result in test [8], in [9], in test [10], in [11], in [12] and in test [13] was inactive. Further, the outcome in test [14], in test [15], in test [16], in [17], in [18] and in [19] was inactive.

`CC[N+](CC)(CC(=O)Nc1c(C)cccc1C)Cc1ccccc1`: the result in [1], in test [2], in test [3], in [4], in test [5] and in [6] was inactive. Moreover, the result in test [7], in test [8], in test [9], in [10], in test [11] and in [12] was inactive. Moreover, the result in test [13], in test [14], in [16], in test [17], in test [18] and in [19] was inactive. The outcome in [20] was inactive. For the same compound, in [15], the AC50 was 0.182 µM (active).

Take `CC[N+](CC)(CC(=O)Nc1c(C)cccc1C)Cc1ccccc1` (tested in a mixture with another compound): the outcome in test [1], in test [2], in test [3], in [4], in [5] and in [6] was inactive. Moreover, the outcome in test [7], in test [8], in test [9], in [10], in test [11] and in [12] was inactive. The result in [13], in test [14], in test [15], in test [16], in test [17] and in test [18] was inactive. For the same compound, the result in test [19] and in [20] was inactive.
